Assay results from PubChem BioAssay (EPA / NIEHS).
Results filed as inconclusive are left out. Activity calls are given as the source filed them. Rule for the calls, unless noted: active = hit-call score of the fitted dose curve at least 0.9, where 1 is the maximum; inconclusive = response in the unintended direction; inactive = score below 0.9.

Tests used:
[1] = CCTE_Mundy_HCI_iCellGluta_NOG_NeuronCount: CCTE's Neurite Outgrowth Assay in iCellGluta cells for Neuron Count, Mundy Lab (AID 2284340);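 note: cells fixed about 48 h after compound addition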
Procedure, shortened: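 Neuron count read by automated high-content imaging of Hoechst 33342 and betaIII-tubulin/Alexa Fluor-488 labelling in human iPSC glutamatergic neurons. Activity fitted relative to DMSO.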

[2] = CCTE_Mundy_HCI_iCellGluta_NOG_NeuriteCount: CCTE's Neurite Outgrowth Assay in iCellGluta cells for Neurite Count, Mundy Lab (AID 2284342);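 note: chemical exposure about 48 hours starting 2 hours after plating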
[3] = tested on: SERPINA7 (gene 6906); experiment: CCTE_GLTED_hTBG: CCTE's human Thyroxine-binding Globulin (TBG) Inhibition Assay, Great Lakes Toxicology and Ecology Division (GLTED) Lab (AID 2284343);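 note: active chemicals lower fluorescence versus DMSO baseline by displacing probe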
Procedure, shortened: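 Measures how far test chemicals displace ANSA bound to purified human TBG. The read-out is fluorescence at 380 nm excitation and 475 nm emission, taken after 2 h of incubation.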

[4] = tested on: TTR (gene 7276); experiment: CCTE_GLTED_hTTR_0.125uM: CCTE's human Transthyretin (hTTR) Inhibition Assay, with 0.125uM TTR, Great Lakes Toxicology and Ecology Division (GLTED) Lab (AID 2284431; active = hit-call score of the fitted dose curve at least 0.9, where 1 is the maximum; inactive = score below 0.9;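 note: hits lower the fluorescence signal relative to DMSO baseline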)
Procedure, shortened: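 Cell-free displacement of ANSA probe from 0.125uM TTR after 2 h incubation with chemical. Fluorescence read at 380 nm excitation/475 nm emission; loss of signal relative to DMSO indicates T4-site displacement.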

[5] = CCTE_Deisenroth_H295R-HTRF_384WELL_ESTRADIOL: CCTE's H295R-HTRF Assay Evaluation of Estradiol Concentration, Deisenroth Lab (AID 2284361; active = hit-call score of the fitted dose curve at least 0.9, where 1 is the maximum; inactive = score below 0.9); details: actives raise or lower the signal
Procedure, shortened: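 H295R cells exposed 48 h to chemicals at 0.001 - 100 uM final (nine points, triplicate); estradiol in conditioned medium measured by HTRF immunoassay, fitted bidirectionally versus DMSO. Viability by CellTiter-Glo on same plates.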

[6] = CCTE_Deisenroth_H295R-HTRF_384WELL_TESTOSTERONE: CCTE's H295R-HTRF Assay Evaluation of Testosterone Concentration, Deisenroth Lab (AID 2284373; active = hit-call score of the fitted dose curve at least 0.9, where 1 is the maximum; inactive = score below 0.9); details: actives raise or lower the signal
Procedure, shortened: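 Testosterone secreted into medium was quantified by direct HTRF immunoassay after a 48 h treatment of H295R adrenocortical cells (nine concentrations, 0.001–100 uM final). Gain or loss fitted relative to DMSO; CellTiter-Glo viability read on same plates.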

[7] = CCTE_Deisenroth_H295R-HTRF_384WELL_CTOX: Cytotoxicity Assessment in CCTE's H295R-HTRF Assay, Deisenroth Lab (AID 2284380)
Method: CCTE_Deisenroth_H295R-HTRF_384WELL assay is a cell-based, multiplex-readout assay that uses H295R, a human adrenocortical carcinoma cell line, with measurements taken at 48 hours after chemical dosing in a 384-well microplateCCTE_Deisenroth_H295R-HTRF_384WELL_CTOX is one of 3 assay components measured in the CCTE_Deisenroth_H295R-HTRF_384WELL assay (2 hormones and 1 viability components). It is designed to make measurements of adenosine triphosphate (ATP), a form of viability reporter, as detected with luminescence intensity signals by CellTiter-Glo 2.0 cytotoxicity assay technology.This assay endpoint, CCTE_Deisenroth_H295R-HTRF_384WELL_CTOX, was analyzed in the positive fitting direction relative to DMSO as the negative control and baseline of activity. Using a type of viability reporter, loss-of-signal activity using CellTiter-Glo 2.0 technology was used to understand viability in the H295R cell line at 48hr of chemical exposure. To generalize the intended target to other relatable targets, this assay endpoint is annotated to the cell cycle intended target family, where the subfamily is cytotoxicity
Standard operating procedures for the cell culture medium, maintenance, expansion, and cryopreservation of the NCI-H295R adrenocortical carcinoma adherent cell line were adopted directly from guideline specifications (EPA 2011, OECD 2011). The assay workflow follows a three-day protocol consistent with the paradigm defined in OECD TG 456 and U.S. EPA OCSPP Guideline 890.1550. On day 0, cells are plated in 384-well microplates and acclimated for 24 hours. On Day 1, test chemicals are dispensed into separate 384-well microplates in a nine-point 2X dilution series (0.002 - 200 uM). Without aspirating the growth medium on the assay plates, test chemical suspension is dispensed to achieve a final 1X nominal concentration. Each chemical is run in technical triplicate at a final dilution series of 0.001 - 100 uM. On Day 3, following a 48-hour incubation period with test chemical, the conditioned medium samples are collected and transferred to 384-well sample storage plates. HTRF direct immunoassay technology is employed to detect E2 and T analytes in H295R conditioned medium. HTRF assays for E2 and T are performed with matched conditioned medium samples according to the manufacturer's protocol. Fluorescent endpoint measurements are conducted with a microplate reader equipped with an HTRF-compatible filter set (ex: 320 (10) […]; em: 620 (10) and 665 (10) nM). A multiplexed cell viability assay is implemented on the same plates used for chemical testing using the Promega CellTiter-Glo 2.0 assay. […] After collecting conditioned medium samples on Day 3, the viability assay is immediately performed and luminescence readings measured on a microplate reader. […]

CN(C)[C@@H]1C(=O)C(C(N)=O)=C(O)[C@@]2(O)C(=O)C3=C(O)c4c(O)cccc4[C@@](C)(O)[C@H]3[C@H](O)[C@@H]12
AC50 [1]: 13.4 µM (active) | AC50 [2]: 19.9 µM (active)

CCOP(=S)(OCC)Oc1ccc([N+](=O)[O-])cc1
outcome [1]: inactive | outcome [2]: inactive | AC50 [3]: 11.6 µM (active)

Cc1cc(C2CC2)nc(Nc2ccccc2)n1
AC50 [4]: 14.8 µM (active)

COP(=O)(NC(C)=O)SC (stereo not given)
outcome [1]: inactive | outcome [2]: inactive

CCCSP(=O)(OCC)SCCC
outcome [1]: inactive | outcome [2]: inactive

C=C(C)[C@H]1Cc2c(ccc3c2O[C@@H]2COc4cc(OC)c(OC)cc4[C@@H]2C3=O)O1
AC50 [1]: 0.0672 µM (active) | AC50 [2]: 0.907 µM (active)

FC(F)C(F)(F)OCC(Cn1cncn1)c1ccc(Cl)cc1Cl (stereo not given)
AC50 [3]: 10.1 µM (active)

COc1cccc(C(=O)NN(C(=O)c2cc(C)cc(C)c2)C(C)(C)C)c1C
AC50 [4]: 20.6 µM (active)

CCOP(=S)(Oc1cnc(C(C)(C)C)nc1)OC(C)C (stereo not given)
AC50 [1]: 16 µM (active) | AC50 [2]: 23.9 µM (active) | AC50 [3]: 16.7 µM (active)

Cc1ccn2nc(S(=O)(=O)Nc3c(F)cccc3F)nc2n1
outcome [3]: inactive

CC(C)N(C(=O)SCC(Cl)=C(Cl)Cl)C(C)C
AC50 [1]: 22.4 µM (active) | AC50 [2]: 23.2 µM (active)

CCCCSP(=O)(SCCCC)SCCCC
AC50 [1]: 49.9 µM (active) | outcome [2]: inactive

CCOP(=S)(OCC)OC(Cl)C(Cl)(Cl)Cl (stereo not given)
outcome [1]: inactive | outcome [2]: inactive | AC50 [4]: 33.2 µM (active)

CCOP(=O)(NC(C)C)Oc1ccc(SC)c(C)c1 (stereo not given)
AC50 [1]: 51 µM (active) | outcome [2]: inactive | AC50 [3]: 14.6 µM (active)

CN1COCN(Cc2cnc(Cl)s2)C1=N[N+](=O)[O-]
outcome [2]: inactive

S=C1NCCN1
outcome [1]: inactive | outcome [2]: inactive

CC(C1CC1)C(O)(Cn1cncn1)c1ccc(Cl)cc1 (stereo not given)
outcome [5]: inactive | outcome [6]: inactive | outcome [7]: inactive

CCCCOC(=O)c1ccccc1C(=O)O
AC50 [5]: 54.9 µM (active) | outcome [6]: inactive | outcome [7]: inactive

CCCSP(=O)(OCC)Oc1ccc(Br)cc1Cl (stereo not given)
AC50 [3]: 14.1 µM (active) | AC50 [4]: 3.6 µM (active)

CC1=NNC(=O)N(/N=C/c2cccnc2)C1
outcome [1]: inactive | outcome [2]: inactive

CCCCN(CC)c1c([N+](=O)[O-])cc(C(F)(F)F)cc1[N+](=O)[O-]
AC50 [3]: 2.78 µM (active)

C[Si](Cn1cncn1)(c1ccc(F)cc1)c1ccc(F)cc1
AC50 [3]: 4.09 µM (active) | AC50 [5]: 0.968 µM (active) | outcome [6]: inactive | outcome [7]: inactive

Nc1c(Cl)cc([N+](=O)[O-])cc1Cl
AC50 [4]: 0.176 µM (active)

O=C(O)c1cc(Oc2ccc(C(F)(F)F)cc2Cl)ccc1[N+](=O)[O-]
AC50 [3]: 4.45 µM (active)

CC1(C(=O)Nc2ccc(O)c(Cl)c2Cl)CCCCC1
AC50 [4]: 7.98 µM (active)

CC[C@H](C)[C@H]1O[C@]2(C=C[C@@H]1C)C[C@@H]1C[C@@H](C/C=C(\C)[C@@H](O[C@H]3C[C@H](OC)[C@@H](O[C@H]4C[C@H](OC)[C@@H](NC)[C@H](C)O4)[C@H](C)O3)[C@@H](C)/C=C/C=C3\CO[C@@H]4[C@H](O)C(C)=C[C@@H](C(=O)O1)[C@]34O)O2
AC50 [1]: 0.896 µM (active) | AC50 [2]: 0.824 µM (active)

CCCOCC(=Nc1ccc(Cl)cc1C(F)(F)F)n1ccnc1
AC50 [5]: 0.27 µM (active) | AC50 [6]: 0.414 µM (active) | outcome [7]: inactive | AC50 [4]: 3.56 µM (active)

CC(=NC#N)N(C)Cc1ccc(Cl)nc1
outcome [1]: inactive | outcome [2]: inactive

CCC(CC)Nc1c([N+](=O)[O-])cc(C)c(C)c1[N+](=O)[O-]
AC50 [3]: 1.64 µM (active) | AC50 [4]: 0.448 µM (active)

CCOP(=O)(OCC)Oc1cc(C)nc(C(C)C)n1
outcome [1]: inactive | outcome [2]: inactive

CON=C(C(=O)OC)c1ccccc1CON=C(C)c1cccc(C(F)(F)F)c1
AC50 [1]: 50 µM (active) | AC50 [2]: 24.6 µM (active)

CSC1=N[C@@](C)(c2ccccc2)C(=O)N1Nc1ccccc1
outcome [1]: inactive | outcome [2]: inactive

CCOP(=S)(OCC)SCCSCC
outcome [1]: inactive | AC50 [3]: 13.9 µM (active)

C[N+]1(C)CCCCC1
outcome [1]: inactive | outcome [2]: inactive

COP(=O)(OC)OC(Br)C(Cl)(Cl)Br (stereo not given)
AC50 [1]: 21.7 µM (active) | AC50 [2]: 16.4 µM (active)

O=[N+]([O-])c1cc(C(F)(F)F)c(Cl)c([N+](=O)[O-])c1Nc1ncc(C(F)(F)F)cc1Cl
AC50 [1]: 3.14 µM (active) | AC50 [2]: 0.937 µM (active) | AC50 [3]: 0.388 µM (active) | AC50 [4]: 0.0665 µM (active)
